Measurements from PubChem BioAssay (NCI).
The panel holds about 83,000 compounds, 20% with a hit somewhere; the sample as a whole holds those more often.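 Growth was measured after 48 h exposure to one concentration of compound in 96-well plates. Values under 10 count as active.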 Active and inactive are the calls of the source.

Assays:
Test in all cases: NCI-60 one-dose screen, 48 h (100 = growth as untreated, 0 = no growth, -100 = all killed)
Details in all cases: 10 µM unless noted
NCI-H23 lung = system: NCI-H23 lung
NCI-H226 lung = system: NCI-H226 lung
NCI-H322M lung = system: NCI-H322M lung
HOP-62 NSCLC = system: HOP-62 NSCLC
NCI-H460 lung = system: NCI-H460 lung
HOP-92 NSCLC = system: HOP-92 NSCLC
NCI-H522 lung = system: NCI-H522 lung
A549/ATCC NSCLC = system: A549/ATCC NSCLC
786-0 renal = system: 786-0 renal
COLO 205 colon = system: COLO 205 colon
DU-145 prostate = system: DU-145 prostate
K-562 leukemia = system: K-562 leukemia
MALME-3M melanoma = system: MALME-3M melanoma
MDA-MB-231 breast = system: MDA-MB-231 breast
RXF 393 renal = system: RXF 393 renal
SF-268 CNS = system: SF-268 CNS
SF-295 CNS = system: SF-295 CNS
SF-539 CNS = system: SF-539 CNS
UACC-257 melanoma = system: UACC-257 melanoma
M14 melanoma = system: M14 melanoma

Measured: growth

COc1cc(/C=C/c2cn[nH]c2-c2ccc(C)cc2)cc(OC)c1OC
inactive: NCI-H23 lung 56.2% | NCI-H226 lung 65.4% | NCI-H322M lung 56.7% | HOP-62 NSCLC 33.8% | NCI-H460 lung 17.1% | HOP-92 NSCLC 45.6% | NCI-H522 lung 23.1% | A549/ATCC NSCLC 29.2% | 786-0 renal 37.1% | COLO 205 colon 12.6% | DU-145 prostate 43.4% | K-562 leukemia 15.5% | MALME-3M melanoma 52.3% | MDA-MB-231 breast 47.4% | RXF 393 renal 16.1% | SF-268 CNS 49.2% | SF-295 CNS 11.5% | SF-539 CNS 41.7% | UACC-257 melanoma 39.5%
active: M14 melanoma -3.71%

COc1ccc(/C=C/C(c2cc(OC)c(OC)c(OC)c2)n2cncn2)cc1O (stereo not given)
active: K-562 leukemia 8.05% | RXF 393 renal -16.9% | SF-295 CNS 1.43% | SF-539 CNS -4.58% | M14 melanoma -12.3%
inactive: NCI-H23 lung 41.5% | NCI-H226 lung 62.2% | NCI-H322M lung 54.7% | HOP-62 NSCLC 22.5% | NCI-H460 lung 13.3% | HOP-92 NSCLC 48% | NCI-H522 lung 13% | A549/ATCC NSCLC 40.1% | 786-0 renal 23.3% | COLO 205 colon 60.6% | DU-145 prostate 21% | MALME-3M melanoma 54.4% | MDA-MB-231 breast 45.5% | SF-268 CNS 54.1% | UACC-257 melanoma 55.6%

C/C(Cc1ccc(Cl)cc1)=C(\c1ccc(OCCN2CCCCCC2)cc1)c1ccc(OC(=O)c2ccccc2)cc1
active: NCI-H460 lung 3.3% | HOP-92 NSCLC -4.45% | K-562 leukemia 1.83% | M14 melanoma -49.8%
inactive: NCI-H23 lung 46.8% | NCI-H226 lung 86.2% | NCI-H322M lung 70% | HOP-62 NSCLC 81% | NCI-H522 lung 62.4% | A549/ATCC NSCLC 54.3% | 786-0 renal 12% | COLO 205 colon 44.7% | DU-145 prostate 55.6% | MALME-3M melanoma 11.7% | MDA-MB-231 breast 39.7% | RXF 393 renal 22% | SF-268 CNS 37.1% | SF-295 CNS 56% | SF-539 CNS 71% | UACC-257 melanoma 45.2%

CN(C)c1ccc(/C=N\NC(=O)c2ccc3nc(-c4ccc(Cl)cc4)[nH]c3c2)cc1
inactive: NCI-H23 lung 61.4% | NCI-H226 lung 93.1% | NCI-H322M lung 77.6% | HOP-62 NSCLC 60.5% | NCI-H460 lung 36.2% | HOP-92 NSCLC 84.6% | NCI-H522 lung 96.1% | A549/ATCC NSCLC 17.8% | 786-0 renal 12.2% | COLO 205 colon 41.3% | DU-145 prostate 85.4% | K-562 leukemia 38.8% | MALME-3M melanoma 11.8% | MDA-MB-231 breast 63.9% | RXF 393 renal 77.4% | SF-268 CNS 78.2% | SF-295 CNS 31.3% | SF-539 CNS 88% | UACC-257 melanoma 100% | M14 melanoma 60.3%

O=S(Nc1ccccc1)c1ccc(Cl)cc1 (stereo not given)
inactive: NCI-H23 lung 105% | NCI-H226 lung 99.9% | NCI-H322M lung 104% | HOP-62 NSCLC 92% | NCI-H460 lung 95.1% | HOP-92 NSCLC 103% | NCI-H522 lung 82.8% | A549/ATCC NSCLC 78.9% | 786-0 renal 103% | COLO 205 colon 102% | DU-145 prostate 116% | K-562 leukemia 94.6% | MALME-3M melanoma 108% | MDA-MB-231 breast 103% | RXF 393 renal 99.2% | SF-268 CNS 100% | SF-295 CNS 107% | SF-539 CNS 102% | UACC-257 melanoma 86.2% | M14 melanoma 99.2%

Cc1nc2ccccc2c(/C=C/c2ccc(F)cc2)c1C(=O)/C=C/c1ccccc1
inactive: NCI-H23 lung 20.7% | NCI-H226 lung 50.6% | NCI-H322M lung 37.7% | HOP-92 NSCLC 50.6% | A549/ATCC NSCLC 25% | 786-0 renal 24.1% | COLO 205 colon 10.5% | DU-145 prostate 10.2% | MALME-3M melanoma 31.1% | MDA-MB-231 breast 22.4% | SF-268 CNS 37.9% | SF-295 CNS 32.5% | M14 melanoma 12.4%
active: HOP-62 NSCLC -4.45% | NCI-H460 lung -41.9% | NCI-H522 lung 5.78% | K-562 leukemia 6.31% | RXF 393 renal -3.77% | SF-539 CNS 1.11% | UACC-257 melanoma 7.87%

Cc1nc2sc(C(=O)Nc3cccc(Cl)c3C)c(N)c2cc1C(=O)/C=C/c1ccccc1
active: NCI-H226 lung -52.2% | HOP-62 NSCLC -11.2% | NCI-H460 lung -25.3% | HOP-92 NSCLC 1.05% | NCI-H522 lung -49.8% | 786-0 renal -51.1% | COLO 205 colon -5.18% | DU-145 prostate 5.7% | MDA-MB-231 breast -38.4% | RXF 393 renal -82.8% | SF-268 CNS 4.07% | SF-295 CNS -14.8% | SF-539 CNS -25.5% | M14 melanoma -15.9%
inactive: NCI-H23 lung 28.6% | NCI-H322M lung 19.1% | A549/ATCC NSCLC 10.1% | K-562 leukemia 10.2% | MALME-3M melanoma 39.7% | UACC-257 melanoma 64.2%

CS(=O)(=O)Nc1cc(-c2ccc3ncnc(Nc4ccc5c(cnn5Cc5ccccc5F)c4)c3c2)cnc1Cl
active: HOP-92 NSCLC -21.4% | MALME-3M melanoma -7.51%
inactive: NCI-H23 lung 41.8% | NCI-H226 lung 66.7% | NCI-H322M lung 62% | HOP-62 NSCLC 40.3% | NCI-H460 lung 59.4% | NCI-H522 lung 34.3% | A549/ATCC NSCLC 71.3% | 786-0 renal 53.1% | COLO 205 colon 59.4% | DU-145 prostate 51.9% | K-562 leukemia 57.3% | MDA-MB-231 breast 36.1% | RXF 393 renal 20.2% | SF-268 CNS 24.3% | SF-295 CNS 60.9% | SF-539 CNS 34.5% | UACC-257 melanoma 52.9% | M14 melanoma 39.1%
